Experimental data: PubChem BioAssay
The source made the active and inactive calls. Unless noted, no rule for the calls is given here.

How the values were obtained:
[1] = anti-His antibody binders, primary screen, artefact control for SMM control protein annotation, biochemical, small-molecule microarray, 635 nm fluorescence (AID 1128); conditions: anti-His Alexa647 antibody binding, higher = more signal;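 also: score merges feature fluorescence with signal-to-noise for each printed compound spot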
[2] = system: Human papillomavirus type 1a E7 protein (residues 1-88); experiment: HPV1a E7 small-molecule binders, primary screen, biochemical, small-molecule microarray, residues 1-88, 635 nm (AID 1129); conditions: small-molecule microarray binding, fluorescence 635 nm; higher = more signal
[3] = molecular target: Focal adhesion kinase 1 (Homo sapiens) (UniProt Q05397); experiment: small-molecule microarray binders of FAK, primary screen, biochemical, 635/667 nm fluorescence, BSA, DTT (AID 1130); conditions: PTK2 binding, 635 nm fluorescence, higher = more signal;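 also: composite of spot emission at 667 nm and signal to noise over triplicate slides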
Focal adhesion kinase 1 (Homo sapiens), sequence (Q05397 whole entry, looked up): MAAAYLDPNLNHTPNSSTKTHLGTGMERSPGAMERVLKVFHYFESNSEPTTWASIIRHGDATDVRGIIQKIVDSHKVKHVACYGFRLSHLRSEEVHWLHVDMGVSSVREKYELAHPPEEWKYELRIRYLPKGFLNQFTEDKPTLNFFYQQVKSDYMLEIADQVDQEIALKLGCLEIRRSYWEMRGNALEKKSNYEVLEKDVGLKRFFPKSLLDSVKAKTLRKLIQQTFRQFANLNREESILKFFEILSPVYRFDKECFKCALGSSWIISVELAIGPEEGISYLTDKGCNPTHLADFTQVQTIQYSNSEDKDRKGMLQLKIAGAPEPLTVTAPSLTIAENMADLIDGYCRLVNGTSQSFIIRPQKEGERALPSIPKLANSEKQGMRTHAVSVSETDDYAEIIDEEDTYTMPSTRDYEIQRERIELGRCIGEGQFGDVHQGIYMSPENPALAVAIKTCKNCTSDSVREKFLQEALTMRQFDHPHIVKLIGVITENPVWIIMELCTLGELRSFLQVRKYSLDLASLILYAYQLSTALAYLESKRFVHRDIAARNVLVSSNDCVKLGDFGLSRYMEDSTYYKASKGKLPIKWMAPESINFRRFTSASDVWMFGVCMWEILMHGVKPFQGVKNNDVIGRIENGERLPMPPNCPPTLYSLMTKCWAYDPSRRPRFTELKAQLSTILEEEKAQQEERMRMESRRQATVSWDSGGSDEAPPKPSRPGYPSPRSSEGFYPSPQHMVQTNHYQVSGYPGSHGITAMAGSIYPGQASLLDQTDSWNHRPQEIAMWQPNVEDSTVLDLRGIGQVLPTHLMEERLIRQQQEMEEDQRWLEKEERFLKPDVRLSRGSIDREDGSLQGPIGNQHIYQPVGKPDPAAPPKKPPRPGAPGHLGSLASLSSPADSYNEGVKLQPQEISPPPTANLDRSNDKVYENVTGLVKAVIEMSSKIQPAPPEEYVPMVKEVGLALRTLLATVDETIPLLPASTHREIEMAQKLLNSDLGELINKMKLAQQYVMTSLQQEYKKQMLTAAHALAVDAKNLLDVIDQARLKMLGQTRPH

[4] = system: Fibrinogen (Alexa647-labelled); experiment: fibrinogen binders on compound microarrays, profiling panel, artefact control for SMM control-protein annotation, biochemical, small-molecule microarray, 635/667 nm fluorescence (AID 1131); conditions: fibrinogen-A647 binding fluorescence, higher = more signal;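 also: z-score merges 667 nm fluorescence with per-spot signal-to-noise over triplicate slides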
[5] = molecular target: Follistatin (Homo sapiens) (UniProt P19883); experiment: follistatin binders on small-molecule microarrays, primary screen, biochemical, small-molecule microarray, 635/667 nm fluorescence (AID 1132); conditions: FST binding, 635 nm fluorescence, higher = more signal
Follistatin (Homo sapiens), sequence (P19883 whole entry, looked up): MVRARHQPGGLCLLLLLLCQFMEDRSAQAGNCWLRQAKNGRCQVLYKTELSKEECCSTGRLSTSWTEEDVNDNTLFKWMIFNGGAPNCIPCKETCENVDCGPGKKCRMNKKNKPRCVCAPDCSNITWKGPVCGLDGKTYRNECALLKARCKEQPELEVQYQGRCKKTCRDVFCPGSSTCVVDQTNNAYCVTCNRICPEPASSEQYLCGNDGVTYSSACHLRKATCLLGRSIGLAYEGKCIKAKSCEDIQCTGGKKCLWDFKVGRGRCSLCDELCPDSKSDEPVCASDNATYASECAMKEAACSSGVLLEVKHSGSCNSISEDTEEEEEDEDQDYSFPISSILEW

[6] = molecular target: Fibroblast growth factor 2 (Homo sapiens) (UniProt P09038); experiment: FGF2 binders on small-molecule microarrays, primary screen, biochemical, small-molecule microarray, 635/667 nm fluorescence (AID 1133); conditions: small-molecule microarray binding, FGF2, fluorescence 635/667; higher = more signal
Fibroblast growth factor 2 (Homo sapiens), sequence (P09038 whole entry, looked up): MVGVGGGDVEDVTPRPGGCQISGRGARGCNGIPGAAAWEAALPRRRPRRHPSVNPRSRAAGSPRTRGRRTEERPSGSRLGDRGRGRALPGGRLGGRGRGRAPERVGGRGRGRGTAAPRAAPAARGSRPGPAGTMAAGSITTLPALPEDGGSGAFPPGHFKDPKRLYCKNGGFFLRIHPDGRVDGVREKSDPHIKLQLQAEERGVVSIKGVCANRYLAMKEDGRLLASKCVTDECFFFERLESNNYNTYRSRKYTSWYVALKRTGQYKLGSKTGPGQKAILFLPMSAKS

[7] = mitochondrial membrane potential change in A549 cells, profiling panel, cell-based, JC-1 fluorescence, basal, 24 h, 100 nL (AID 1138); conditions: higher = more signal;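 also: A549 lung adenocarcinoma cells under basal conditions with no added stimulus; test concentration not given here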
Lefty1 = Lefty1 binders on small-molecule microarrays, primary screen, biochemical, small-molecule microarray, 635/667 nm fluorescence (AID 1139); conditions: small-molecule microarray binding, fluorescence 635/667; higher = more signal
[8] = system: wheat germ agglutinin (Triticum aestivum), Alexa647-labelled; experiment: wheat germ agglutinin binders on compound microarrays, profiling panel, artefact control for SMM control-protein annotation, biochemical, small-molecule microarray, 635/667 nm fluorescence (AID 1140); conditions: WGA-A647 binding, 635 nm fluorescence, higher = more signal;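 also: score merges 667 nm feature emission with signal to noise over triplicate slides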
[9] = molecular target: Luciferin 4-monooxygenase (Photinus pyralis) (UniProt P08659); experiment: firefly luciferase enzyme inhibitors, primary screen, biochemical, luminescence, purified enzyme, 2006 set (AID 1141); conditions: SteadyGlo luminescence, 30 min, higher = more signal, called active from +8 up or from −8 down;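 also: cell-free assay with purified firefly luciferase at 100 ng per well in PBS; test concentration not given here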
Luciferin 4-monooxygenase (Photinus pyralis), sequence (P08659 whole entry, looked up): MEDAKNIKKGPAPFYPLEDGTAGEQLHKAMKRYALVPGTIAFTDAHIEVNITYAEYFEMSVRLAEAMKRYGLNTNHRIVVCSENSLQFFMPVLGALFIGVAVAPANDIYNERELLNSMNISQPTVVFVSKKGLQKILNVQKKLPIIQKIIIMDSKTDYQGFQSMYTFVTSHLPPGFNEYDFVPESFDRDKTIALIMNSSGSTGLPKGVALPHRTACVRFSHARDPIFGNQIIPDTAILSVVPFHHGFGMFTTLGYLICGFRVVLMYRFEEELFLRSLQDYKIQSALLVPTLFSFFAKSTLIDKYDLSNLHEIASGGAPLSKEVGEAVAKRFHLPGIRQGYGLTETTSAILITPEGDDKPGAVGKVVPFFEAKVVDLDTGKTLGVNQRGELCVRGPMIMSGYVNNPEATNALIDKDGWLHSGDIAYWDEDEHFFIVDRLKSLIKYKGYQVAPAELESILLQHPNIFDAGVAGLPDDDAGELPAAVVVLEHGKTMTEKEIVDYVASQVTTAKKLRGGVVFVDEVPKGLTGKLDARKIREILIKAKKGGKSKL

[10] = system: Wnt5a (protein binding on small-molecule microarray); experiment: Wnt5a binders on small-molecule microarray, primary screen, biophysical, 635/667 nm fluorescence (AID 1142); conditions: 635 nm fluorescence, higher = more signal;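 also: fluorescence read at 667 nm with signal to noise per printed feature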
[11] = cell viability in Huh7 cells, primary screen, cytotoxicity control for HCV replication inhibitor project, CellTiter-Glo luminescence, basal, 48 h (AID 1143); conditions: Huh7 HCV replicon, higher = more signal, called active from +8 up or from −8 down;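 also: Huh7 hepatoma cells carrying a hepatitis C replication reporter with no stimulus; test concentration not given here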
[12] = P. aeruginosa biofilm formation inhibitors, primary screen, PAO1 strain, BacTiter-Glo luminescence, LB-PBS (AID 1144); conditions: 12 h, higher = more signal
[13] = CREB reporter modulators without forskolin, primary screen, cell-based, PC12, CRE-LacZ reporter, unstimulated (AID 1145); conditions: no forskolin, luminescence, 4.5 h, higher = more signal, called active from +8 up or from −8 down
[14] = CREB reporter modulators under forskolin, primary screen, cell-based, PC12, CRE-LacZ reporter, forskolin-stimulated (AID 1146); conditions: luminescence, 4.5 h, higher = more signal, called active from +8 up or from −8 down;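 also: PC12 cells with 6xCRE LacZ reporter stimulated by forskolin 10 µM; beta-galactosidase reporter signal reflecting CREB driven transcription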
[15] = molecular target: Streptavidin (Streptomyces avidinii) (UniProt P22629); experiment: streptavidin binders on small-molecule microarray, primary screen, artefact control for SMM compound annotation, biophysical, 635/667 nm fluorescence (AID 1147); conditions: streptavidin binding, higher = more signal;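 also: signal reflects streptavidin binding to arrayed compounds as a control protein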
Streptavidin (Streptomyces avidinii), sequence (P22629 whole entry, looked up): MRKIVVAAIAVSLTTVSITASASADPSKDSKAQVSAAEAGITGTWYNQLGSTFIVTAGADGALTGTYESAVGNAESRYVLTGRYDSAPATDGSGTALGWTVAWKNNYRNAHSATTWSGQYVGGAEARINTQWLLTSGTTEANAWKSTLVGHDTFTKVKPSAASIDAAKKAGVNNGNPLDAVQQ

[16] = small-molecule binders of probe aInhba, primary screen, biochemical, small-molecule microarray, 635/667 nm fluorescence (AID 1148); conditions: higher = more signal;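 also: score merges 667nm spot fluorescence with signal-to-noise for antibody binding to printed compounds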
Torsin-1A (Homo sapiens) [17] = molecular target: Torsin-1A (Homo sapiens) (UniProt O14656); experiment: torsin A binders from cell lysate, primary screen, small-molecule microarray, wild-type, 635/667 nm (AID 1149); conditions: COS7 hTOR1A-WT lysate, 635 nm fluorescence, higher = more signal
Torsin-1A (Homo sapiens), sequence (O14656 whole entry, looked up): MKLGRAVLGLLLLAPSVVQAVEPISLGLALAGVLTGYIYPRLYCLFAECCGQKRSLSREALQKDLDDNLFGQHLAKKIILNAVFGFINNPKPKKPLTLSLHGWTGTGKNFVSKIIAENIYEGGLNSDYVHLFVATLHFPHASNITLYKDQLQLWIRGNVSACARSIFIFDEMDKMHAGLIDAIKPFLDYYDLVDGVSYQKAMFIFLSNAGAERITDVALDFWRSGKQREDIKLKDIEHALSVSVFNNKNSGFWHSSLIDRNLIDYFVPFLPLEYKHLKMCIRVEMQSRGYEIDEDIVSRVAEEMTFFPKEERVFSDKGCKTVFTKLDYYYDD

Torsin-1A (Homo sapiens) [18] = molecular target: Torsin-1A (Homo sapiens) (UniProt O14656); experiment: small-molecule binders of mutant TOR1A in lysate, primary screen, cell lysate, small-molecule microarray, COS7 lysate, 635/667 nm fluorescence (AID 1150); conditions: COS7 hTOR1A mutant lysate, 635 nm fluorescence, higher = more signal;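 also: score pools 667 nm emission and signal to noise measuring lysate protein binding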
[19] = system: Sonic hedgehog protein (Shh); experiment: small-molecule binders of Shh protein, primary screen, biochemical, small-molecule microarray, 635/667 nm fluorescence (AID 1151); conditions: small-molecule microarray binding, 635 nm fluorescence; higher = more signal;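 also: Shh protein binding to compounds spotted on small-molecule microarray slides; score combines spot fluorescence intensity with signal-to-noise across triplicate slides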

Structure (SMILES)	composite z-score [1]	composite z-score [2]	composite z-score [3]	composite z-score [4]	composite z-score [5]	composite z-score [6]	z-score [7]	composite z-score (Lefty1)	composite z-score [8]	z-score [9]	composite z-score [10]	z-score [11]	z-score [12]	z-score [13]	z-score [14]	composite z-score [15]	composite z-score [16]	composite z-score (Torsin-1A (Homo sapiens) [17])	composite z-score (Torsin-1A (Homo sapiens) [18])	composite z-score [19]
CC(C)OC(=O)C=C1C[C@@H](c2ccccc2C(F)(F)F)O[C@@H](c2ccccc2C(F)(F)F)O1	0.209	0.737	0.554	0.183	-0.0154	0.179	1.81	0.109	0.127	0.464 (inactive)	0.0503	-4.32 (inactive)	-0.0124 (inactive)	0.0798 (inactive)	1.22 (inactive)	0.215	-0.176	0.217	0.202	0.245
CCOC(=O)C=Cc1cc([N+](=O)[O-])ccc1O	-0.59	-0.455	-0.0779	-0.429	-0.907	-0.652	-2.31	-0.83	-0.0396	1.38 (inactive)	-0.128	-4.44 (inactive)	-0.283 (inactive)	0.173 (inactive)	-2.08 (inactive)	0.572	-0.0523	0.437	0.328	-0.117
[N-]=[N+]=Nc1ccccc1C[C@]1(C(N)=O)N=C(c2ccc(OCCCO)cc2)O[C@H]1c1ccccc1	2.45	1.2	-0.155	1.01	0.371	-0.768	0.518	-0.364	1.23	-1.53 (inactive)	0.498	-2.27 (inactive)	-0.726 (inactive)	1.31 (inactive)	-0.723 (inactive)	0.665	0.0516	0.644	-0.0736	-1.98
COc1ccc(C(=O)Nc2cccc(CN3C(=O)[C@]4(O[C@H](CCO)[C@@H]([Si](C)(C)c5ccc(OC)cc5)[C@@H]4C)c4ccccc43)c2)cc1	0.869	1.17	0.354	0.579	1.24	0.699	-1.52	1.35	0.32	0.681 (inactive)	0.24	-8.03 (active)	-0.694 (inactive)	10.9 (active)	-1.29 (inactive)	0.388	-0.121	0.271	0.424	1.83
CC(C)C(CO)N1C(=O)[C@@H]2[C@H]3C(=O)OCC=C[C@H]3OC23C=CCN(C(C)C)C(=O)[C@@H]13 (stereo not given in full)	0.443	-0.349	0.0732	-0.841	0.405	-0.501	-0.654	0.433	-0.131	0.316 (inactive)	-0.3	-0.602 (inactive)	-0.1 (inactive)	-0.757 (inactive)	-0.681 (inactive)	-0.629	-0.0963	-0.543	-0.374	0.841
CN(C)CCCNC(=O)[C@@]1(c2ccc([N+](=O)[O-])cc2)CC(=O)N(C2CCCCC2)[C@@H]1c1ccc(CO)cc1	-0.0406	0.108	-0.221	0.874	0.928	-0.209	1.22	0.401	-0.0351	-0.0244 (inactive)	-0.217	-0.406 (inactive)	0.382 (inactive)	0.234 (inactive)	-0.342 (inactive)	0.494	0.0342	-0.485	-0.161	0.371
COCCOC(=O)N1C(=O)[C@@]2(c3cc(C#Cc4ccc(OC)cc4)ccc31)[C@H](C(N)=O)[C@H]1C(=O)O[C@H](c3ccccc3)[C@H](c3ccccc3)N1[C@@H]2c1ccccc1OCCO	2.24	1.21	0.861	1	1.3	1.42	-1.47	1.58	0.901	0.0449 (inactive)	0.753	-3.77 (inactive)	-0.438 (inactive)	-0.168 (inactive)	-0.134 (inactive)	0.784	0.398	0.666	1.81	1.66
CCOC(=O)C[C@H]1[C@H](OC(=O)c2cc3ccccc3oc2=O)[C@@H](NC(=O)C2CCCCC2)c2cc(OCCCO)ccc2N1C(=O)c1ccccc1	0.127	0.942	0.711	0.799	0.786	1.48	-0.353	0.558	0.667	-0.196 (inactive)	-0.0359	-3.06 (inactive)	0.838 (inactive)	11 (active)	-1.65 (inactive)	0.191	-0.0245	0.046	0.159	0.705
C=CCNC(=O)[C@@H]1[C@H]2C(=O)O[C@H](c3ccccc3)[C@H](c3ccccc3)N2[C@H](c2ccccc2OCCO)[C@@]12C(=O)N(C(=O)OCCOC)c1ccc(C#CCNC(N)=O)cc12	1.56	1.14	0.322	0.887	0.864	0.658	-0.206	0.857	0.916	-0.63 (inactive)	0.0308	-0.952 (inactive)	-0.441 (inactive)	-0.199 (inactive)	0.447 (inactive)	0.225	0.115	0.186	0.697	1.53
C=C(CCCC)C(=O)CC[C@@H](OC(=O)c1cccnc1)c1ccc(CO)o1	1.18	1	-0.338	0.947	1.25	1.47	-0.627	1.36	0.828	-2.32 (inactive)	0.314	-0.0785 (inactive)	-0.0897 (inactive)	2.41 (inactive)	0.783 (inactive)	1.05	-0.0774	0.984	1.74	2.04
O=C1O[C@@H](c2ccccc2)[C@@H](c2ccccc2)N2[C@@H](c3ccc(OCCO)cc3)[C@]3(C(=O)Nc4ccccc43)[C@@H](C(=O)NC[C@H](O)c3ccccc3)[C@H]12	0.87	0.894	-0.177	0.371	1.34	0.968	-0.575	0.0849	0.638	-1.46 (inactive)	0.0635	-1.19 (inactive)	-0.388 (inactive)	-0.606 (inactive)	2.97 (inactive)	0.146	0.0561	0.437	0.14	0.95
COCCCNC(=O)[C@@]1(Cc2ccccc2)N=C(c2ccc(OCCCO)cc2)O[C@H]1c1ccccc1	3.17	1.26	0.102	0.959	0.448	0.706	0.26	-0.559	1.11	-0.391 (inactive)	1.3	-1.99 (inactive)	0.669 (inactive)	-0.0249 (inactive)	-0.437 (inactive)	2.34	0.786	0.268	1.16	0.0157
